Results reported in PubChem BioAssay (NCI).
About 83,000 compounds went through this panel and 20% of them were active in at least one assay; those are over-represented in the sample as a whole.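 Single-dose data. Exposure time 48 hours. Values below 10 considered active.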 A number with no mark means an inactive call. Activity calls are given as the source filed them.

Tests used:
Test in all cases: NCI-60 one-dose screen, 48 h (100 = growth as untreated, 0 = no growth, -100 = all killed)
Conditions in all cases: 10 µM unless noted
SK-MEL-2 melanoma = tested on: SK-MEL-2 melanoma
EKVX NSCLC = tested on: EKVX NSCLC
SN12C renal = tested on: SN12C renal
UO-31 renal = tested on: UO-31 renal
TK-10 renal = tested on: TK-10 renal
ACHN renal = tested on: ACHN renal
CAKI-1 renal = tested on: CAKI-1 renal
A498 renal = tested on: A498 renal
CCRF-CEM leukemia = tested on: CCRF-CEM leukemia
MOLT-4 leukemia = tested on: MOLT-4 leukemia

| Compound | growth (SK-MEL-2 melanoma) | growth (EKVX NSCLC) | growth (SN12C renal) | growth (UO-31 renal) | growth (TK-10 renal) | growth (ACHN renal) | growth (CAKI-1 renal) | growth (A498 renal) | growth (CCRF-CEM leukemia) | growth (MOLT-4 leukemia) |
| --- | --- | --- | --- | --- | --- | --- | --- | --- | --- | --- |
| COc1ccc(/C=N/C2=C(C#N)C(c3cccc(Cl)c3)c3c(ccc4ccccc34)O2)cc1 (stereo not given) | 51.2% | 33.9% | 39.6% | 43% | 82% | 31% | 20.3% | -4.91% (active) | 16.9% | 21.8% |
| O=C(/C=C(/C=C/c1cccc2[nH]ccc12)OB(F)F)/C=C/c1cccc2[nH]ccc12 | -57.9% (active) | -30.9% (active) | -1.2% (active) | -77.6% (active) | -37.9% (active) | -70.3% (active) | -73.6% (active) | -35.2% (active) | -32.1% (active) | -11.9% (active) |
| Cc1nc2ncnc(Cl)c2[nH]1 | 104% | 103% | 99.7% | 88.3% | 94.4% | 109% | 94.7% | 97.3% | 87.7% | 94.7% |
| C=C(C)[C@@H]1CC[C@]2(C(=O)NCC#CCN3CCN(C)CC3)CC[C@]3(C)[C@H](CC[C@@H]4[C@@](C)(CCC#N)[C@H](C(=C)C)CC[C@]43C)[C@@H]12 | 91.8% | 52.1% | 69.2% | 51.6% | 80.4% | 70.8% | 57.7% | 57.5% | 51.3% | 10.9% |
| COC(C(=O)[C@@H](O)[C@@H](C)O)[C@@H]1Cc2cc3cc(O[C@H]4C[C@@H](O[C@H]5C[C@@H](O)[C@H](O)C(C)O5)[C@H](O)C(C)O4)c(C)c(O)c3c(O)c2C(=O)[C@H]1O[C@H]1C[C@@H](O[C@H]2C[C@@H](O[C@H]3C[C@@H](O)[C@H](OC)C(C)O3)[C@@H](O)C(C)O2)[C@H](O)C(C)O1 (stereo not given in full) | -43.7% (active) | 12.3% | 15.9% | -8.18% (active) | -2% (active) | 4.45% (active) | 13.7% | -47.5% (active) | 9.56% (active) | -6.79% (active) |
| O=C1CC(N2C(=O)/C(=C/C(Cl)=C\c3ccc([N+](=O)[O-])cc3)SC2=S)C(=O)N1c1ccc(Cl)cc1 (stereo not given) | 68.3% | 32.3% | 4.02% (active) | -42.8% (active) | 38% | 1.2% (active) | 23.5% | 55% | 11.4% | 11.7% |
| COc1cc(NC(C)CCCNC(C)C)c2ncccc2c1OC (stereo not given) | 90.8% | 105% | 85.8% | 57.7% | 105% | 104% | 88.2% | 61.3% | 89.3% | 98.4% |
| OB(O)c1cccc(-c2nc3ccc4[nH]ncc4c3c3c2CCCC3)c1 | 81.1% | 65.6% | 48.8% | 35.1% | 29.3% | 38% | -11.5% (active) | 15.2% | 32.2% | 28.7% |
| NC(=O)c1c(NC(=O)c2ccccc2)sc2c1CCC(=O)C2 | 12.7% | 19.2% | 12.2% | 0.418% (active) | 54.9% | 7.58% (active) | -8.25% (active) | 92.3% | 5.12% (active) | 5.67% (active) |
| COC(=O)c1cc(-c2ccc(OC)cc2)[nH]c1N/N=C/c1c(Cl)cccc1Cl | 52.9% | 20.1% | 26% | 27.9% | 47.8% | 39.3% | -5.7% (active) | -2.53% (active) | 12.2% | 12.4% |
| CN(C)CCNC(=O)c1cccc(-c2cnc3ccc(-c4ccc5c(c4)OCO5)nn23)c1 | 69.8% | 90% | 70.8% | 36.8% | 75.9% | 47.8% | 36.8% | 90.7% | 75.7% | 59.4% |
| CCN(CC)C(=S)SC(SC(=S)N(CC)CC)C(=O)c1nnn(-c2ccc([N+](=O)[O-])cc2)c1C | 91.6% | 97.2% | 96.4% | 80.5% | 107% | 98.7% | 89.5% | 67.3% | 68.3% | 92.5% |
| CC(=O)Cc1nsc(NC(=O)c2cc(-c3cc(Cl)cc(Cl)c3)oc2C)n1 | 102% | 97.3% | 98.8% | 81% | 130% | 105% | 90.8% | 103% | 103% | 96.7% |
| O=S(=O)(Nc1ccccc1)c1ccc(C2CC3(Cl)C(Cl)=C(Cl)C2(Cl)C3(Cl)Cl)cc1 (stereo not given) | 74.1% | 36.3% | -18.5% (active) | 26.7% | 66.2% | 40% | -19.8% (active) | 62.4% | 47.6% | 30% |
| COc1ccc(-c2csc(N(C(=O)N3CCN(c4cc5c(cc4F)c(=O)c(C(=O)O)cn5C4CC4)CC3)c3ccccc3)n2)cc1 | 0.424% (active) | 15.8% | 6.41% (active) | 4.2% (active) | 32.1% | -62.5% (active) | 6% (active) | 3.67% (active) | 24.9% | 16% |
| O=C1C(Cl)=C(Oc2ccccc2)C(=O)c2ccccc21 | 73.4% | 87.2% | 87.9% | 51.7% | 49.4% | 26.6% | 76.9% | 98.7% | 8.95% (active) | 57.4% |
| CCOC(=O)C1=C(NC)OCC1=O | 116% | 99.3% | 103% | 88.3% | 99.4% | 110% | 100% | 86.1% | 101% | 97.3% |
| Oc1c(Cl)cc(Cl)cc1/C=N/Nc1nnc(N/N=C/c2cc(Cl)cc(Cl)c2O)c2ccccc12 | 51.2% | 10.2% | 20% | 0.684% (active) | 37.8% | 7.55% (active) | -34.7% (active) | -2.98% (active) | 14% | 5.23% (active) |
| COc1ccc(-c2nc3c(c(-c4ccccc4)nn3-c3ccccc3)c(-c3ccc(N4CCN(C)CC4)cc3)c2C#N)cc1 | 106% | 104% | 93.7% | 76.2% | 99% | 95.3% | 90% | 99.6% | 85.3% | 69.4% |
| CCCNC(=O)Oc1ccc(/C(=C(/C)Cc2ccc(OC)cc2)c2ccc(OCCCN(C)C)cc2)cc1 | 96.5% | 85.7% | 84% | 60.6% | 88.3% | 99.4% | 101% | 97.6% | 56.4% | 33.1% |
| Cc1nc(N2CCOCC2)sc1S(N)(=O)=O | 98.6% | 101% | 94.5% | 86.5% | 90.1% | 100% | 96.9% | 93.4% | 105% | 107% |
| COc1ccc2c(O)c(/C=C3\N=Nc4ncccc43)oc2c1C[C@H]1CCNC[C@H]1F | -6.33% (active) | 5.31% (active) | 7.25% (active) | 4.13% (active) | 19.8% | 4.51% (active) | 6% (active) | -41.8% (active) | -3.17% (active) | -34.3% (active) |
| O=C(Nc1cccnc1Nc1ccc(F)cc1)c1cn(Cc2cccc(Oc3ccccc3)c2)nn1 | 73.9% | 75.9% | 79.2% | 46.7% | 98.7% | 83.7% | 78% | 60.5% | 63.2% | 32% |
| O=C(OCc1ccc2c(Cl)cc(Cl)c(O)c2n1)n1cncn1 | 36.6% | 26.4% | 37.2% | 15.2% | 61.7% | 25.3% | 13.6% | 64.9% | 24.2% | 18.3% |
| Cn1cc(-c2csc(-c3ccc(Cl)cc3)n2)c2cccnc21 | -22% [100 µM] (active) | -14.4% [100 µM] (active) | -42.7% [100 µM] (active) | -37.5% [100 µM] (active) | -26.1% [100 µM] (active) | -50.9% [100 µM] (active) | -29.3% [100 µM] (active) | -79.9% [100 µM] (active) | -18.8% [100 µM] (active) | 2.44% [100 µM] (active) |
| S=C(Nc1ccc(-c2nc(N3CCOCC3)c3cccn3n2)cc1)Nc1cccnc1 | 43.5% | 46.7% | 28.8% | 15.1% | 21.4% | 37.3% | 60.6% | -13.3% (active) | 22.1% | 36.8% |
